These results are taken from PubChem BioAssay (NCATS).

Molecules are shown by their SMILES. Results filed as inconclusive are left out. Entries that show only a call come without a potency. Activity calls are given as the source filed them. Calls follow the shape of the dose curve; as a rule, active = well fitted inhibition curve with a large enough effect; inconclusive = small, poorly fitted or top-dose-only effect; inactive = flat fitted curve, though single readings scatter.

Sequence of Calcium and integrin-binding protein 1 (Homo sapiens) (Q99828 whole entry, looked up): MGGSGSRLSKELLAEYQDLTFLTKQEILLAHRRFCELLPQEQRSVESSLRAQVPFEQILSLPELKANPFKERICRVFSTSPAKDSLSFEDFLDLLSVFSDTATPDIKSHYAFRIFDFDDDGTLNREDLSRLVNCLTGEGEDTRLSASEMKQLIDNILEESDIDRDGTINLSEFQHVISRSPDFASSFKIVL

This assay addresses Calcium and integrin-binding protein 1 (Homo sapiens) (UniProt Q99828). As to the kind of experiment: Primary qHTS for Identification of Calcium Integrin Binding Protein 1 (CIB1) Competitor (AID 1508620).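 Also: GST tagged CIB1 binding a fluorescein labelled alphaIIb integrin peptide tracer; top concentration of the series differs between compounds.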 Particulars: CIB1-GST / FITC-alphaIIb peptide fluorescence polarization; series mostly up to 114 µM. The method, boiled down:
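Fluorescence polarization competition: CIB1-GST (1 uM final) preincubated with compound 15 min at room temperature, then FITC-labeled alphaIIb peptide (100 nM final) added for another 15 min. Polarization read at Ex 480/Em 540.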
Regarding `CC(C)(O)C1Cc2c(ccc(C(=O)CCc3ccccc3)c2O)O1` (stereo not drawn), the Potency result is “inactive”.
To `CC1CCC/C=C/C(=O)c2c(O)cc(O)cc2CC(=O)O1` (stereo not drawn) belongs “inactive”.
With `CCC(C)C1NC(=O)C(Cc2ccccc2)NC(=O)C(CCCCCC(=O)C(O)CO)NC(=O)C2CCCCN2C1=O` (stereo not drawn), the Potency entry was “inactive”.
To `C=C1C(=O)O[C@H]2CC(=C)[C@H]3CC[C@@](C)(O)[C@@H]3CC12` (stereo partly drawn) belongs “inactive”; to `CCC(CC)C(=O)OC12C(OC(=O)C(C)C)C(C)C3(O)C(C=C(CO)CC4(O)C(=O)C(C)=CC43)C1C2(C)C` (stereo not drawn), “inactive”.
To `COC1CC(O[C@H]2CC[C@]3(C)C4CC[C@]5(C)C(C6=CC(=O)OC6)=CCC56OC46CC[C@@H]3C2)OC(C)C1O[C@@H]1O[C@H](CO[C@@H]2O[C@H](CO)[C@@H](O)[C@H](O)[C@H]2O)[C@@H](O)[C@H](O)[C@H]1O` (stereo partly drawn) belongs “inactive”; to `Cc1cc(C(=O)Cn2cc(C#N)ccc2=O)c(C)n1Cc1ccccc1`, “inactive”.
To `CN(C)CC#CCCC(=O)C(O)(c1ccccc1)C1CCC1` (stereo not drawn) belongs “inactive”; to `C=C(C)C(=O)O[C@H]1/C(C=O)=C\CC/C(CO)=C/[C@H]2OC(=O)C(=C)[C@@H]2[C@@H]1OC`, “inactive”.
With `C=C1CC[C@H]2C(=C)CC[C@H]3C(=C)C(=O)O[C@@H]3[C@@H]12`, the Potency result was “inactive”.
To `CN1c2c(nc(N)[nH]c2=O)NC[C@@H]1CNc1ccc(C(=O)N[C@@H](CCC(=O)O)C(=O)O)cc1` belongs “inactive”; to `C=C(C(=O)OC[C@H]1O[C@@H](OC(=O)/C=C/c2ccccc2)[C@H](O)[C@@H](O)[C@@H]1O)C(O)CO` (stereo partly drawn), “inactive”.
As for `C=C[C@@]1(C)CCC2C(=CCC3[C@]2(C)CCC[C@@]3(C)C(=O)O)C1` (stereo partly drawn), the Potency entry was “inactive”.
As for `COC(=O)C1=COC(O[C@@H]2O[C@H](CO[C@@H]3O[C@H](COC(=O)/C=C\c4ccc(O)cc4)[C@@H](O)[C@H](O)[C@H]3O)[C@@H](O)[C@H](O)[C@H]2O)C2C(CO)=CCC12` (stereo partly drawn), the Potency entry was “inactive”.
For `NCC(CNc1nc(Nc2cccc(NC(=O)N3CCCC3)c2)ncc1I)C(=O)c1cccs1` (stereo not drawn), the Potency entry is “inactive”.
Regarding `Cc1[nH]c2ccc(F)cc2c1-c1nc2c3cccnc3c3ncccc3c2[nH]1`, the Potency result is “inactive”.
Take `Cc1sc2c(c1C)C(c1ccc(Cl)cc1)=N[C@H](CC(=O)NCCCCNC(=O)COc1cccc3c1C(=O)N([C@H]1CCC(=O)NC1=O)C3=O)c1nnc(C)n1-2`: the Potency entry was “inactive”.
To `COc1cc(C#N)ccc1S(=O)(=O)Nc1ccc2c(c1)cc(C)c(=O)n2C` belongs “inactive”; to `CN(C)CCOC(C)(c1ccccc1)c1ccc(Cl)cc1` (stereo not drawn), “inactive”.
To `COc1cccc(NCCC2(c3ccccc3)CC(C)(C)OC(C)(C)C2)c1` belongs “inactive”; to `CC(=O)OC(C)(C)/C=C/C(=O)C(C)(O)C1C(O)CC2(C)C3CC=C(C(C)(C)C(=O)O)C(CC(=O)O)C3(C)C(=O)CC12C` (stereo not drawn), “inactive”.
For `CN(C)C(CCOc1cccc2ccccc12)c1ccccc1` (stereo not drawn), the Potency result is “inactive”.
To `C=C(C(=O)O[C@H]1C/C(C)=C/CC/C(CO)=C/[C@H]2OC(=O)C(=C)[C@H]12)C(O)CO` (stereo partly drawn) belongs “inactive”; to `C=C1C(=O)O[C@@H]2[C@H]1CCC(C)=C(CCC(=O)O)[C@@]2(C)O`, “inactive”.
The same measure for `COC1CC(=O)C23C(=O)NC(CC(C)C)C2C(C)C(C)=CC3/C=C(\C)CCCC1O` (stereo not drawn): “inactive”.
The same measure for `CC12CCC(OC3OC(CO)C(O)C(O)C3OC3OC(CO)C(O)C(O)C3O)CC1CCC1C2CCC2(C)/C(=C3/COC(=O)C3)CCC12O` (stereo not drawn): “inactive”.
`COc1ccc(C[C@H]2COC(=O)[C@@H]2Cc2ccc(O[C@@H]3O[C@H](CO)[C@@H](O)[C@H](O)[C@H]3O)c(OC)c2)cc1OC`: the Potency entry was “inactive”.
The same measure for `O=[N+]([O-])c1ccc(Oc2ccc3c(c2)CCC(c2ccccc2)O3)nc1` (stereo not drawn): “inactive”; for `CC(C)c1ccccc1OC(=O)NCCc1ccc2ccccc2c1`: “inactive”; for `CN(C)C(=O)C(=O)c1cn(C)c2cc(Cl)c(C(=O)N3CCC(Cc4ccc(F)cc4)CC3)cc12`: “inactive”.
As for `CC(C)=CCCC1(C)/C=C/C(OC(=O)C=C(C)C)C(C)(O)/C=C/C(=O)/C(CO)=C\C1` (stereo not drawn), the Potency entry was “inactive”.
To `C=C1/C(=C/C=C2\CCC[C@]3(C)[C@@H]([C@H](C)/C=C/[C@H](O)C4CC4)CC[C@@H]23)C[C@@H](O)C[C@@H]1O` belongs “inactive”.
To `O=C1COc2nccc(-c3ccccc3F)c2CN1Cc1cc(C(F)(F)F)cc(C(F)(F)F)c1` belongs “inactive”.
For `O=C(Nc1ccccc1)N1CCN(c2nc(-c3ccccc3)ns2)CC1`, the Potency entry was “inactive”.
To `COC1C(O)C(OC2CCC3(C)C(CCC45CCC6C7(COC(=O)C7)OC4(O)C6(C)CCC35)C2)OC(C)C1OC1OC(CO)C(OC2OC(CO)C(O)C(O)C2O)C(O)C1O` (stereo not drawn) belongs “inactive”; to `CCOc1cc(C(C)(C)C)ccc1C1=NC(C)(c2ccc(Cl)cc2)C(C)(c2ccc(Cl)cc2)N1C(=O)N1CCN(CCCS(C)(=O)=O)CC1` (stereo not drawn), “inactive”; to `Fc1ccc2[nH]ccc2c1-c1nc(N2CCOCC2)c2sc(CN3CCN(CC4CC4)CC3)cc2n1`, “inactive”.
The same measure for `CN1C(=O)c2sccc2N(C)c2nc(Nc3ccc(S(N)(=O)=O)cc3)ncc21`: “inactive”.
